Measured values published in PubChem BioAssay.
Calls of active or inactive are those of the source.

Experiments:
[1] = binders of probe aFSTL3 on microarray, primary screen, stem cell growth factor project, biochemical, small-molecule microarray, fluorescence 635/667 (AID 1064); settings: higher = more signal;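 note: measures binding of the biotinylated anti-FSTL3 antibody to printed compounds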
[2] = binders from COS7 lysate, DM2A8 probe, primary screen, torsin A project, cell lysate, small-molecule microarray, fluorescence 635/667 (AID 1065); settings: higher = more signal, COS7 lysate expressing mutant human TOR1A
[3] = binders of probe aFGF2 on microarray, primary screen, stem cell growth factor project, biochemical, small-molecule microarray, fluorescence 635/667 (AID 1067); settings: higher = more signal;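 note: measures binding of biotinylated aFGF2 protein to printed compounds on slides; z-score merges feature fluorescence and signal-to-noise across triplicate slides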
[4] = binders of probe aFGF10 on microarray, primary screen, stem cell growth factor project, biochemical, small-molecule microarray, fluorescence 635/667 (AID 1071); settings: higher = more signal;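 note: score merges 667 nm spot intensity and signal to noise from triplicate slides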
[5] = molecular target: Neurogenic locus notch homolog protein 2 (Homo sapiens) (UniProt Q04721); test: Notch2 binders on small-molecule microarrays, primary screen, biochemical, small-molecule microarray, 635 nm fluorescence, stem cell growth factors (AID 1073); settings: Notch2 binding, higher = more signal
Neurogenic locus notch homolog protein 2 (Homo sapiens), sequence (Q04721 whole entry, looked up, canonical isoform): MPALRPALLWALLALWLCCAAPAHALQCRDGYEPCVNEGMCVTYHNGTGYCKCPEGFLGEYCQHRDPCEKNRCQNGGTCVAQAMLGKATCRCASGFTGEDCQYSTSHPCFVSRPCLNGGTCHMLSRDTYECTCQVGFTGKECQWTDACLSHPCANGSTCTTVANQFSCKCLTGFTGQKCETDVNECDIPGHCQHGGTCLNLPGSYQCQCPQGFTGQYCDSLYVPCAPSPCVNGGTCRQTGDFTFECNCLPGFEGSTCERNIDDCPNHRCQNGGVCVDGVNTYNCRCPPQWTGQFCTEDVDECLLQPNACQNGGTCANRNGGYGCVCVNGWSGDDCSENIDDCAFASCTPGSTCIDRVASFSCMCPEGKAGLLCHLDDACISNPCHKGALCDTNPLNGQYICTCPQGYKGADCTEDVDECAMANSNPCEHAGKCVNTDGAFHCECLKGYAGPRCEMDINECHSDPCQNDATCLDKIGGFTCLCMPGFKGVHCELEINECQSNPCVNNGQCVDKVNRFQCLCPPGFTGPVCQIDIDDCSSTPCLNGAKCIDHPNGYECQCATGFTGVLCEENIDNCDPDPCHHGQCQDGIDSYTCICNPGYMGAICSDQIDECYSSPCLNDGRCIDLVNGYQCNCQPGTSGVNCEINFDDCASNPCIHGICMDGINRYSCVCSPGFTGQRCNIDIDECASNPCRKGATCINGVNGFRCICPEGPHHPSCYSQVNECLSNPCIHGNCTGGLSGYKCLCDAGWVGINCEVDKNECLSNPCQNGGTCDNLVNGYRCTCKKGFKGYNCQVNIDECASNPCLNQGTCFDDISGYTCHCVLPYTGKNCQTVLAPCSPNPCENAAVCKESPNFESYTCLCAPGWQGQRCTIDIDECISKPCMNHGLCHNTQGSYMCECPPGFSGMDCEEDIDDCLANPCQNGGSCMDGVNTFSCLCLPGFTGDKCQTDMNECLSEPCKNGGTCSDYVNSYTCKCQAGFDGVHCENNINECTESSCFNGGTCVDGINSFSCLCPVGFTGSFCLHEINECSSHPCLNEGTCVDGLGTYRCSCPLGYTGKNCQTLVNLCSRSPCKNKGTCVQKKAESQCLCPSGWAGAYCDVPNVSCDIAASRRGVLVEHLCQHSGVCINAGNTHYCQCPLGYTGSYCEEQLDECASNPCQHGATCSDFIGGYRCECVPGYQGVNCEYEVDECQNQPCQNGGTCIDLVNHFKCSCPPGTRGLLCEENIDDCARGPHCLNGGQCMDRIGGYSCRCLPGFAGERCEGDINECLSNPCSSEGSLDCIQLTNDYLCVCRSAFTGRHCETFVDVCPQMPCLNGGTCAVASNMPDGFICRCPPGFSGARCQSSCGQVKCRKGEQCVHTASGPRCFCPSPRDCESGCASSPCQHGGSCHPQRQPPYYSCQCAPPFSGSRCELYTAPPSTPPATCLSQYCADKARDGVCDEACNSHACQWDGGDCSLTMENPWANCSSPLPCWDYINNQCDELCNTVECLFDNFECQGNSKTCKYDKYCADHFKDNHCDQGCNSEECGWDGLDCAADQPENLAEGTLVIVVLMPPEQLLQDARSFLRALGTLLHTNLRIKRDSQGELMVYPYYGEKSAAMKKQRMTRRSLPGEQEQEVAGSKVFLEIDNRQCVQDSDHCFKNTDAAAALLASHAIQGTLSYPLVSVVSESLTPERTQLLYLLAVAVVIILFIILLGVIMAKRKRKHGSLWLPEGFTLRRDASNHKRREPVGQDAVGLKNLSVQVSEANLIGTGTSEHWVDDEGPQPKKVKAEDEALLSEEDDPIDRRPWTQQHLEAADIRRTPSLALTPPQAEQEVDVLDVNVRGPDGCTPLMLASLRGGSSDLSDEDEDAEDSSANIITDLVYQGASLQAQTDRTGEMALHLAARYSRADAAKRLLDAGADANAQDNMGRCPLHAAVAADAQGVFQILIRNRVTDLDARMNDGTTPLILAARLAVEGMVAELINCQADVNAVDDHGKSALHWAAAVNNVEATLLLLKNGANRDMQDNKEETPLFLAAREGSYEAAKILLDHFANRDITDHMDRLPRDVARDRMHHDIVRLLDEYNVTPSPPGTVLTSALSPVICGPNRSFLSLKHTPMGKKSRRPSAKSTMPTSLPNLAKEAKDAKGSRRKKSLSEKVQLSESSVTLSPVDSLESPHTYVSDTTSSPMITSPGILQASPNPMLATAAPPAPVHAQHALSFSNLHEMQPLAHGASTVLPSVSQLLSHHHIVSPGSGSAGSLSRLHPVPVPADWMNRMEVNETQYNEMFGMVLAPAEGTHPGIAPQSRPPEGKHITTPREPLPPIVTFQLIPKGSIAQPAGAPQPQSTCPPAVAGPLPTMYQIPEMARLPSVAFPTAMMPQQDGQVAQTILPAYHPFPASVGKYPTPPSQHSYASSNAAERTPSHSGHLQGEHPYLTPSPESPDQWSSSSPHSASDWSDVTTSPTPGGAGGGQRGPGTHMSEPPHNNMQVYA

[6] = molecular target: Pro-neuregulin-1, membrane-bound isoform (Homo sapiens) (UniProt Q02297); test: NRG1 binders on small-molecule microarrays, primary screen, psychiatric disease protein project, biochemical, small-molecule microarray, fluorescence 635/667 (AID 1075); settings: NRG1 binding, 635 nm fluorescence, higher = more signal;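 note: score combines 667 nm spot fluorescence with signal to noise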
Pro-neuregulin-1, membrane-bound isoform (Homo sapiens), sequence (Q02297 whole entry, looked up, the tested form may be a part, canonical isoform): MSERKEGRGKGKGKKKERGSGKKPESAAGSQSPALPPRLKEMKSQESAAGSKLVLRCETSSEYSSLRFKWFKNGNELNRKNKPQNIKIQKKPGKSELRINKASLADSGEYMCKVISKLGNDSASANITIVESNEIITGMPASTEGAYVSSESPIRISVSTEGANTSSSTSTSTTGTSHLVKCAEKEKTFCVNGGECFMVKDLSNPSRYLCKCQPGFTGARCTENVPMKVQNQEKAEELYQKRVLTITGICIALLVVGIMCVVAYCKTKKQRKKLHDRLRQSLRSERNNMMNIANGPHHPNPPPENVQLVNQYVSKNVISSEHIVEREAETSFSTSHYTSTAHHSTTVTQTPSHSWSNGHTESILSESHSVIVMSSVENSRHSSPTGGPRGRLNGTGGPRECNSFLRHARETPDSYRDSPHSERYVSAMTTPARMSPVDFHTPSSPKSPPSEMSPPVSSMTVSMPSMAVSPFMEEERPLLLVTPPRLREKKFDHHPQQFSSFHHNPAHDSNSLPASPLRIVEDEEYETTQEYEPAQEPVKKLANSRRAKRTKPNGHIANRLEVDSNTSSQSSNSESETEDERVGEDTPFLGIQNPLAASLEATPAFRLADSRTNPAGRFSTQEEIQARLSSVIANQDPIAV

[7] = tested on: Neuregulin-1 EGF-like domain; test: binders of neuregulin-1 EGF-like domain, primary screen, biochemical, small-molecule microarray, 635 nm fluorescence (AID 1081); settings: small-molecule microarray binding, higher = more signal;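 note: binding of the protein to compounds printed on small-molecule microarray slides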
[8] = FRG1 promoter luciferase signal modulators, primary screen, FRG1 inhibition for FSHD, cell-based, C2C12 myotubes, firefly/Renilla luciferase, luminescence (AID 1084); settings: higher = more signal, called active from +8 up or from −8 down
[9] = binders of probe aFST on microarray, primary screen, stem cell growth factor project, biochemical, small-molecule microarray, fluorescence 635/667 (AID 1086); settings: higher = more signal;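 note: score merges 667 nm fluorescence with signal-to-noise of each printed compound spot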
[10] = binders of probe aHhip on microarray, primary screen, stem cell growth factor project, biochemical, small-molecule microarray, fluorescence 635/667 (AID 1087); settings: higher = more signal;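 note: score merges spot fluorescence at 667nm with spot signal to noise ratio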

Row | Structure (SMILES) | composite z-score [1] | composite z-score [2] | composite z-score [3] | composite z-score [4] | composite z-score [5] | composite z-score [6] | composite z-score [7] | z-score [8] | composite z-score [9] | composite z-score [10]
1 | COC(=O)C(CC#Cc1ccc2c(c1)[C@]1(C(=O)N2)[C@H](C(=O)O)[C@H]2C(=O)O[C@H](c3ccccc3)[C@H](c3ccccc3)N2[C@@H]1c1ccc(O)cc1)C(=O)OC | 0.43 | 0.108 | -0.0973 | 0.528 | -0.806 | 1.42 | 1.23 | 1.34 (inactive) | -0.384 | -0.236
2 | COc1ccc(CCN2C(=O)[C@@]3(c4ccc([N+](=O)[O-])cc4)CC(=O)N(C4CCCCC4)[C@@H]3c3ccc(CO)cc32)cc1 | -0.126 | 0.0269 | -0.148 | -0.0632 | -0.0731 | 0.0125 | 1.46 | 0.912 (inactive) | -0.135 | -0.0994
3 | CC(C)C[C@@H]1NC(=O)[C@@H]2C[C@H](C(=O)NCCCCCN)[C@H](c3cccc(OCCO)c3)N2C1=O | 0.235 | -0.0087 | 0.0465 | 0.796 | 0.128 | 1.4 | 1.29 | -0.284 (inactive) | 0.393 | 0.28
4 | C=CCC(OC(C)=O)[C@@H]1[C@@H](N(Cc2ccc(-c3cccc(C(F)(F)F)c3)o2)C(=O)Cc2ccc(F)cc2)c2cc(OCCCO)ccc2N1C(=O)Cc1ccc(OC)cc1 (stereo not given in full) | -0.0361 | -0.162 | -0.0971 | 0.318 | -0.944 | -0.14 | -0.751 | -0.373 (inactive) | -0.26 | -0.164
5 | CC(=O)N1Cc2ccccc2C[C@@]2(COC(c3ccc(OCCCO)cc3)=N2)C1=O | 1.54 | 0.842 | 0.235 | 0.51 | 1.18 | 1.4 | 1.07 | -0.41 (inactive) | 1.83 | -0.21
6 | O=C1OCC=C[C@H]2OC34C=CCN(CCN5CCOCC5)C(=O)[C@H]3N(CCCO)C(=O)[C@@H]4[C@@H]12 (stereo not given in full) | -0.206 | -0.426 | -0.139 | -0.02 | -0.146 | -0.125 | 0.59 | 1.78 (inactive) | -0.382 | -0.0003
7 | [N-]=[N+]=NCc1ccccc1C[C@@]1(C(=O)NCC(O)CO)N=C(c2ccc(OCCCO)cc2)O[C@@H]1c1ccccc1N=[N+]=[N-] (stereo not given in full) | 0.516 | -0.133 | 0.0109 | 0.451 | 0.669 | 1.78 | 1 | -0.755 (inactive) | 1.66 | 0.0139
8 | CCOC(=O)C[C@H]1[C@H](OC(=O)c2cc3ccccc3oc2=O)[C@@H](NC(=O)C2CCCCC2)c2cc(OCCCO)ccc2N1C(=O)c1ccccc1 | -0.565 | 0.0071 | -0.121 | 0.642 | 1.29 | 0.0246 | 0.863 | 0.0161 (inactive) | 0.564 | -0.0618
9 | CCCC=C(CCC)[C@@H](NC(=O)Oc1ccc(F)cc1)c1ccc(C(=O)OC)cc1 | 0.415 | 0.175 | 0.0883 | 0.48 | 1.52 | -0.454 | 0.482 | -3.81 (inactive) | 0.794 | -0.121
10 | COCCOC(=O)N1C(=O)[C@@]2(c3cc(C#Cc4ccc(OC)cc4)ccc31)[C@H](C(=O)N1CCCCCCC1)[C@H]1C(=O)O[C@H](c3ccccc3)[C@H](c3ccccc3)N1[C@@H]2c1ccc(OCCO)cc1 | 2.85 | 1.49 | 0.233 | 0.662 | 0.845 | 1.01 | 0.972 | -0.738 (inactive) | 2.43 | 3.2
11 | COCCCN1C(=O)[C@@]2(c3ccc([N+](=O)[O-])cc3)CC(=O)N(C3CCCCC3)[C@@H]2c2ccc(CO)cc21 | -0.246 | 0.178 | -0.153 | -0.118 | -0.537 | -0.214 | 0.467 | 1.07 (inactive) | -0.036 | -0.134
12 | COc1ccc(C(=O)O[C@H]2CC[C@]3(C)C4=C(CCC3C2(C)C)[C@]2(C)CC[C@H]([C@H](C)CCCC(C)C)[C@@]2(C)CC4)cc1 (stereo not given in full) | -0.581 | 0.191 | -0.128 | 0.338 | 0.611 | 0.133 | 0.456 | -1.16 (inactive) | 0.18 | 0.0749
13 | O=C1C2C=CC(C(O)C3CCCCC3)N(Nc3ccc([N+](=O)[O-])cc3)C2C(=O)N1c1ccccc1 (stereo not given) | 0.274 | 0.167 | 0.0333 | 0.239 | -0.795 | 1.33 | 1.18 | -1.48 (inactive) | -0.688 | -0.236
14 | CCCCCN1CC=CC23O[C@@H]4/C=C\CCCOC(=O)C4[C@H]2C(=O)N(CCCO)[C@@H]3C1=O (stereo not given in full) | -0.181 | 1.14 | -0.156 | 0.116 | -0.573 | 0.753 | 1.47 | -0.16 (inactive) | -0.533 | -0.11
15 | COc1cc2c(cc1O)C=[N+](Cc1cccc(OC(F)(F)F)c1)CC2 | -0.193 | 0.137 | -0.106 | -0.0214 | 0.457 | 0.529 | 0.544 | -0.886 (inactive) | -0.0596 | -0.374
16 | CCOC(=O)[C@H]1C/C=C/C[C@H](C(=O)OCC)C(=O)O[C@H]2[C@@H](OC)O[C@H](CO)[C@@H](OC(=O)Nc3cccc(F)c3)[C@@H]2OC1=O | -0.621 | -0.125 | -0.0766 | 0.39 | 0.196 | 1.21 | 1.15 | 0.15 (inactive) | 0.0218 | -0.444
